The supplement of paper PMC10849652
About 8,800 targets were measured; listed, in parts, are those with a hit and a random draw of the rest. About 0.5% of all pairs of compound and target were hits. A number with no mark means an inactive call.

Columns and labels:
Assay in all cases: log2 fold change, soluble protein after heating vs DMSO (PISA); higher = thermal stabilisation; K562 lysate, 10 uM; active = over 0.2 and 3.5 SD of the protein, either way, in both replicates (recomputed)
ibrutinib = compound: C=CC(=O)N1CCC[C@@H](n2nc(-c3ccc(Oc4ccccc4)cc3)c3c(N)ncnc32)C1 [ibrutinib]
How it was run: (§1)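 Dounce homogenisation of K562 pellets in PBS pH 7.4 with 1 mM MgCl2 produced a crude extract, used at 1 mg/mL protein. Exposure to 10 μM compound lasted 30 min, and aliquots were then heated for 3 min across 48°C-58°C, pooled and brought to 0.5% NP-40 at 4°C. The supernatant after 21,000xg for 90 min was quantified by TMTpro 16plex LC-MS/MS with channel sums equalised. Duplicate values are given as log-two fold change in thermal stability relative to solvent controls.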

[1] = compound: CC(=O)c1cnc2ccc(-c3cc(Cl)c(O)c(Cl)c3)nc2c1N[C@H]1CC[C@H](CN(C)C)CC1
How it was run: as §1

ralimetinib = compound: CC(C)(C)Cn1c(N)nc2ccc(-c3[nH]c(C(C)(C)C)nc3-c3ccc(F)cc3)nc21 [ralimetinib]
How it was run: as §1

[2] = compound: CC(C)(O)CC(=O)NCCn1ccc2ncnc(Nc3ccc(Oc4cccc(C(F)(F)F)c4)c(Cl)c3)c21
How it was run: as §1

[3] = compound: CC(C)C1=C2N=C(C=C(N2N=C1)NCC3=CC=CC=C3)NCCCCCCN
How it was run: as §1

[4] = compound: CC1=C(C(CC(=O)N1)C2=CC=C(C=C2)C(F)(F)F)C(=O)NC3=C(C=C4C(=C3)C=NN4)F
How it was run: as §1

[5] = compound: CC1=C(C2=C(C=C1)C(=O)C3=CC=CC=C3N2CCCN)C
How it was run: as §1

[6] = compound: CC1=C(C=C(C=C1)NC(=O)C2=CC(=CC=C2)C(C)(C)C#N)NC3=CC4=C(C=C3)N=CN(C4=O)C
How it was run: as §1

[7] = compound: CC1=C(C=C(C=C1)NC(=O)C2=CC(=CC=C2)N(C)C)NC(=O)C3=CC=C(C=C3)O
How it was run: as §1

[8] = compound: CC1=CC=C(C=C1)SC2=C3C=C(SC3=CN=C2)C(=O)N
How it was run: as §1

UniProt P05771, sequence (P05771 whole entry, looked up): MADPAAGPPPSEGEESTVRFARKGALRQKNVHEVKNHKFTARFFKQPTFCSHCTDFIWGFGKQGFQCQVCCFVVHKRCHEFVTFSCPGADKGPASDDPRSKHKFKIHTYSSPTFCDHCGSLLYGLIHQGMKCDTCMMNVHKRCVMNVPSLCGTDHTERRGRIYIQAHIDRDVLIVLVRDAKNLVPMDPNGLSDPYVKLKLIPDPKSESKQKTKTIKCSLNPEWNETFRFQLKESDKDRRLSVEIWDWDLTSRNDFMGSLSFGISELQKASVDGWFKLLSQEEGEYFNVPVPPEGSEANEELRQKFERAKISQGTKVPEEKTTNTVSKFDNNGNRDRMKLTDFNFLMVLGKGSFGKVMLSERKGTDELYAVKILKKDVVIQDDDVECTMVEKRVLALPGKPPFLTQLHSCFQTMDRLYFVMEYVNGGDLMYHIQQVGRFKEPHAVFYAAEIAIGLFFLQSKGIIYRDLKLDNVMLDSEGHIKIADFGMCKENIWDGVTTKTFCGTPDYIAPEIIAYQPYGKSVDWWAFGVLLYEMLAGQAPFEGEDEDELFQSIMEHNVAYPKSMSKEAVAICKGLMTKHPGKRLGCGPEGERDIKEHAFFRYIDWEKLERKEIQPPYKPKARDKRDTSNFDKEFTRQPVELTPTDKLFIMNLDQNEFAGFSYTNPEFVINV
UniProt P78395, sequence (P78395 whole entry, looked up): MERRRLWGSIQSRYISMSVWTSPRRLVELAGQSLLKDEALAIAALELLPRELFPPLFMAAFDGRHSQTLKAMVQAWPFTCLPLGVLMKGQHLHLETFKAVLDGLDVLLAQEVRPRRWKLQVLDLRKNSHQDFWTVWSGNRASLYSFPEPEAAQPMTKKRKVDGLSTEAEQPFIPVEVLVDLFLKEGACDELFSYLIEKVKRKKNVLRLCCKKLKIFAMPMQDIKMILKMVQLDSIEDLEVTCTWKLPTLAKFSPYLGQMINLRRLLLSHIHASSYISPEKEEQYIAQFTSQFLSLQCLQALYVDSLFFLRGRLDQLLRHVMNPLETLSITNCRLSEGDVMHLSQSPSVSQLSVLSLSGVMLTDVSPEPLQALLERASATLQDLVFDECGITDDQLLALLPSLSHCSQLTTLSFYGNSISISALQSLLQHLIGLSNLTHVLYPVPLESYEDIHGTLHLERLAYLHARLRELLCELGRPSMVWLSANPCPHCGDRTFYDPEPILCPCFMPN
UniProt P0CAP2, sequence (P0CAP2 whole entry, looked up): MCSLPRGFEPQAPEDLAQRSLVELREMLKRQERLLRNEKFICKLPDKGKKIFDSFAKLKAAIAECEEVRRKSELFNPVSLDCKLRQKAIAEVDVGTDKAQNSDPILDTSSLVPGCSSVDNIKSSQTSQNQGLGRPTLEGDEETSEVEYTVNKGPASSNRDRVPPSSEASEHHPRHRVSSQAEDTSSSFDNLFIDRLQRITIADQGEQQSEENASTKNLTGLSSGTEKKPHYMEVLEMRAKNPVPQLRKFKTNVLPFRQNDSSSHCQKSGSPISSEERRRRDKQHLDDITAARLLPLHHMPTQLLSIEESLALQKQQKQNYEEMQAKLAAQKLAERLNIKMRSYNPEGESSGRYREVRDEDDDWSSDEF
UniProt Q969Q6, sequence (Q969Q6 whole entry, looked up): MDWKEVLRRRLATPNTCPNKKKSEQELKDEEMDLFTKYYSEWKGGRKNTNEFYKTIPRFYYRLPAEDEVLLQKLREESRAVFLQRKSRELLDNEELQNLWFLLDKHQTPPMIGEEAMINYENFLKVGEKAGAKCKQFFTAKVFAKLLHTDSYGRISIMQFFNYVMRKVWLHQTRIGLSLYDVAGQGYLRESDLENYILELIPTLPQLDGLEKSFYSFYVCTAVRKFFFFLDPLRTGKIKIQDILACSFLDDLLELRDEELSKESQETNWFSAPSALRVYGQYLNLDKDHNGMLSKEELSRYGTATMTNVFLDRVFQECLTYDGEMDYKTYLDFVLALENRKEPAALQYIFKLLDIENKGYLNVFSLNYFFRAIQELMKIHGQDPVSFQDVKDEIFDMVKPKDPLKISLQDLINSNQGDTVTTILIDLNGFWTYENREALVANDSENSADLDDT
UniProt P13667, sequence (P13667 whole entry, looked up): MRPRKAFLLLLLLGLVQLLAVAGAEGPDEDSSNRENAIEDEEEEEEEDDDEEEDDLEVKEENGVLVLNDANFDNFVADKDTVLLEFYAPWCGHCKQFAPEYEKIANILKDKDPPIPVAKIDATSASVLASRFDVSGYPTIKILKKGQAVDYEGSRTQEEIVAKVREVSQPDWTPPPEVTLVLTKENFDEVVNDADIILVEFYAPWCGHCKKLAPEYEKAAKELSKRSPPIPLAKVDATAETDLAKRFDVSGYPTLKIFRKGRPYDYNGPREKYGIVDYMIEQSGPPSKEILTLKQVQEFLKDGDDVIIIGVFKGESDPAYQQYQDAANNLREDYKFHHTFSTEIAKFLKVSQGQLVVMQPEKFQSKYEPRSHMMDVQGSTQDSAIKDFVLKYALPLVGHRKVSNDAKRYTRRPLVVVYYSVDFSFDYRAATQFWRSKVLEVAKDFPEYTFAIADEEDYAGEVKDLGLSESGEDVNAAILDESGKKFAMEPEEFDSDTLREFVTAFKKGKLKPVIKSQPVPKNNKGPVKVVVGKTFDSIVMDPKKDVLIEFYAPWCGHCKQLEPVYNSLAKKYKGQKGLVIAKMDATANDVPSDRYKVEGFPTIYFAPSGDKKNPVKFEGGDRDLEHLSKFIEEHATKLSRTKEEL
UniProt O43663, sequence (O43663 whole entry, looked up): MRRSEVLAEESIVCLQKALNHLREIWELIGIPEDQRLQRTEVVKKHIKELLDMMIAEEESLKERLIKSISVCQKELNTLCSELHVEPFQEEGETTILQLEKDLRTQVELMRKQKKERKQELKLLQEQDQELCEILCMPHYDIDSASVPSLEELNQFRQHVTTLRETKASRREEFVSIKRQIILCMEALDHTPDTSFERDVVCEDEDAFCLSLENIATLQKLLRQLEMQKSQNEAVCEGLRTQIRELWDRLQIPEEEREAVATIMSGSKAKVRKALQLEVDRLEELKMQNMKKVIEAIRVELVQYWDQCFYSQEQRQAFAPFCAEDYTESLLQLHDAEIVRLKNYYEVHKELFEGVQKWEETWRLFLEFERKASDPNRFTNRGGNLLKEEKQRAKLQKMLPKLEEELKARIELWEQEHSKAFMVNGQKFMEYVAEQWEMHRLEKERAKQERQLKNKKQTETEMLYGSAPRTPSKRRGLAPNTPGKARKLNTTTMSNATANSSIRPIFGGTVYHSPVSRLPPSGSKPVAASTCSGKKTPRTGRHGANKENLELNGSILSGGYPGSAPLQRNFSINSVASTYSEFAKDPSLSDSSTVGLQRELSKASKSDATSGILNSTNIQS
UniProt Q96I23, sequence (Q96I23 whole entry, looked up): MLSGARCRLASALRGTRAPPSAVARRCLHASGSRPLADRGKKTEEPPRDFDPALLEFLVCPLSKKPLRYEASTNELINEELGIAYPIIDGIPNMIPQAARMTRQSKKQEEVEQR
UniProt Q9UMR5, sequence (Q9UMR5 whole entry, looked up): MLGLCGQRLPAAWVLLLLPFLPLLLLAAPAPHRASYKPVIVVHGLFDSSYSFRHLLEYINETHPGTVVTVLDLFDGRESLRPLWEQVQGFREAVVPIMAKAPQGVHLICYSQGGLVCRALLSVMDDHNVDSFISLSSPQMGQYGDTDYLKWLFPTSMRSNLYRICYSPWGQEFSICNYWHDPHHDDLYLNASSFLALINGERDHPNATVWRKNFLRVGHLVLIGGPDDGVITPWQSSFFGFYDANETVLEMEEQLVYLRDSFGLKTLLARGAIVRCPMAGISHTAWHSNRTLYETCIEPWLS
UniProt Q9BSG0, sequence (Q9BSG0 whole entry, looked up): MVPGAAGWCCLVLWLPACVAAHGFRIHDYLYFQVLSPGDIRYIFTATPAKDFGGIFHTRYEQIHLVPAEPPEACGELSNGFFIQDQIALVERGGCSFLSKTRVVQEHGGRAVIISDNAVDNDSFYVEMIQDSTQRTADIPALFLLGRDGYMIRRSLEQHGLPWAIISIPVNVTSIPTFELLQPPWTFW
UniProt Q9Y5K3, sequence (Q9Y5K3 whole entry, looked up): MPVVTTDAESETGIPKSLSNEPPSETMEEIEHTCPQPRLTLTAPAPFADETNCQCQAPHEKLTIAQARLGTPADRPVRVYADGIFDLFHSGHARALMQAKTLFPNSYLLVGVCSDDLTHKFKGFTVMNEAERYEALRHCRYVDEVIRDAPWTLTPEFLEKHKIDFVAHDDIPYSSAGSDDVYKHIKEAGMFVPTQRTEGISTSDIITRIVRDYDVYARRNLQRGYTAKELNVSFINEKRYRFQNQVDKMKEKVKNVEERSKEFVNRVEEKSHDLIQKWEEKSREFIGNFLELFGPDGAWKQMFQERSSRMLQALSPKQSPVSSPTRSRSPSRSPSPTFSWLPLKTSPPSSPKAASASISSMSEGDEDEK
UniProt P28065, sequence (P28065 whole entry, looked up): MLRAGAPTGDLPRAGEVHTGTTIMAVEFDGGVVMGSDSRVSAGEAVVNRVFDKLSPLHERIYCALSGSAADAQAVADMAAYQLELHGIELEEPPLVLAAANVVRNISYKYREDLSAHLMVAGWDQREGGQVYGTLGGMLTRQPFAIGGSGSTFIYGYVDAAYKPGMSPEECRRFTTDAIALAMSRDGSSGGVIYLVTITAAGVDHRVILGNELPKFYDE
UniProt Q9BUL8, sequence (Q9BUL8 whole entry, looked up): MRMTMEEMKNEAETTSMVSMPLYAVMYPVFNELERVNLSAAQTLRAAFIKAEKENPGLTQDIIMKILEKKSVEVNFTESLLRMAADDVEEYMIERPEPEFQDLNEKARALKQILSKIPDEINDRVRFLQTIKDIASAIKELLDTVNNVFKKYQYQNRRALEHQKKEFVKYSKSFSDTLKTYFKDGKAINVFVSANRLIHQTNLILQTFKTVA
UniProt Q9HBH1, sequence (Q9HBH1 whole entry, looked up): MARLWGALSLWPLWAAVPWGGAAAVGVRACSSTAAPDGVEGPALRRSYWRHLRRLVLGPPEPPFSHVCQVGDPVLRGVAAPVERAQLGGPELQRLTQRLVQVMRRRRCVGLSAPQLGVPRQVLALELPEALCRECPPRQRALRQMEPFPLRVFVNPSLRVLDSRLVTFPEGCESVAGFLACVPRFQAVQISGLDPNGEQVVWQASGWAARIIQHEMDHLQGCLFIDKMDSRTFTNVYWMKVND

Row | Target | log2 fold change (ibrutinib) | log2 fold change [1] | log2 fold change (ralimetinib) | log2 fold change [2] | log2 fold change [3] | log2 fold change [4] | log2 fold change [5] | log2 fold change [6] | log2 fold change [7] | log2 fold change [8]
1 | PTMA (UniProt P06454) | 0.015 | 0.028 | -0.121 | 0.009 | 0.004 | -0.068 | 0.006 | 0.023 | -0.015 | 0.002
2 | PI4KA (UniProt P42356) | 0.012 | 0.119 | 0.011 | -0.073 | -0.045 | 0 | -0.039 | 0.032 | 0.04 | -0.002
3 | PLIN2 (UniProt Q99541) | 0.015 | 0.031 | -0.014 | -0.022 | -0.001 | 0.069 | -0.007 | 0.016 | 0.025 | 0
4 | POLB (UniProt P06746) | -0.011 | -0.003 | 0.068 | -0.042 | 0.083 | 0.017 | -0.006 | -0.027 | -0.034 | -0.003
5 | PSMB9 (UniProt P28065) | -0.073 | -0.196 | 0.052 | -0.01 | 0.011 | 0.003 | -0.047 | 0.096 | -0.027 | -0.178
6 | PPOX (UniProt P50336) | 0.067 | -0.008 | 0.001 | 0.091 | 0.301 | -0.022 | -0.138 | 0.105 | 0.006 | 0.012
7 | PRADC1 (UniProt Q9BSG0) | 0.026 | -0.395 | -0.023 | 0.041 | -0.125 | 0.026 | -0.009 | 0.072 | 0.008 | -0.023
8 | PGRMC1 (UniProt O00264) | 0.057 | 0.013 | 0.008 | -0.01 | -0.035 | 0.004 | 0.022 | -0.066 | -0.007 | -0.005
9 | PPIL3 (UniProt Q9H2H8) | 0.044 | 0.029 | -0.023 | -0.028 | 0.022 | 0.001 | 0.003 | 0.011 | 0.009 | 0.005
10 | POLR2M (UniProt P0CAP2) | -0.011 | 0.014 | -0.018 | -0.042 | -0.001 | -0.014 | -0.046 | -0.055 | -0.008 | 0.007
11 | PTK2 (UniProt Q05397) | 0.085 | 0.188 | -0.002 | 0.044 | -0.015 | -0.024 | 0.011 | -0.054 | -0.007 | -0.128
12 | PEX2 (UniProt P28328) | 0.017 | -0.114 | 0.021 | -0.098 | 0.023 | 0.14 | -0.07 | -0.002 | 0.065 | 0.035
13 | PYURF (UniProt Q96I23) | 0.189 | -0.026 | -0.005 | 0.079 | 0.016 | 0.058 | -0.05 | 0.084 | 0.012 | -0.026
14 | PPIL2 (UniProt Q13356) | -0.002 | -0.003 | 0.02 | 0.025 | 0.046 | 0.011 | -0.017 | 0.033 | 0.003 | 0.005
15 | PDF (UniProt Q9HBH1) | 0.054 | 0.016 | -0.014 | 0.066 | 0.001 | 0.01 | 0.07 | 0.048 | -0.018 | 0.059
16 | PRAME (UniProt P78395) | 0.009 | 0.029 | 0.003 | 0.005 | 0.011 | 0.015 | 0.003 | 0.006 | 0.008 | 0.002
17 | PRMT5 (UniProt O14744) | 0.004 | -0.002 | -0.015 | 0.004 | -0.004 | -0.015 | -0.008 | 0.001 | -0.01 | 0.022

Row | Target | log2 fold change (ibrutinib) | log2 fold change [1] | log2 fold change (ralimetinib) | log2 fold change [2] | log2 fold change [3] | log2 fold change [4] | log2 fold change [5] | log2 fold change [6] | log2 fold change [7] | log2 fold change [8]
18 | PDE4DIP isoform 4 (UniProt Q5VU43) | 0.249 | -0.021 | 0.02 | -0.03 | -0.061 | -0.032 | 0.006 | 0.054 | -0.033 | 0.017
19 | PUS3 (UniProt Q9BZE2) | -0.034 | -0.025 | 0.05 | 0.094 | -0.046 | 0.045 | 0.136 | -0.12 | -0.006 | 0
20 | PDXDC1 (UniProt Q6P996) | -0.006 | 0.051 | 0.071 | -0.017 | 0.001 | 0.014 | -0.024 | -0.019 | 0.024 | 0.022
21 | PIK3CD (UniProt O00329) | -0.14 | 0.222 | -0.017 | -0.123 | -0.12 | 0.021 | -0.032 | 0.04 | 0.098 | -0.056
22 | PPP3CA isoform 2 (UniProt Q08209) | 0.017 | 0.012 | -0.01 | -0.052 | -0.014 | 0 | -0.03 | 0.03 | 0.028 | -0.012
23 | PDIA4 (UniProt P13667) | 0.006 | -0.008 | -0.016 | 0.011 | 0.001 | -0.01 | 0.021 | -0.038 | 0.011 | 0.007
24 | PIGO (UniProt Q8TEQ8) | 0.093 | 0.016 | -0.039 | -0.013 | -0.068 | -0.041 | -0.05 | -0.1 | -0.047 | -0.158
25 | PPT2 isoform 3 (UniProt Q9UMR5) | 0.03 | 0.068 | -0.001 | -0.022 | -0.019 | -0.026 | 0.002 | -0.038 | -0.015 | -0.013
26 | PRKCSH (UniProt K7ELL7) | -0.05 | 0.018 | 0.049 | -0.051 | 0.049 | 0.006 | -0.017 | -0.019 | 0.005 | -0.052
27 | PRRC2A (UniProt P48634) | 0.006 | -0.014 | -0.01 | -0.02 | 0.002 | 0.015 | -0.003 | -0.26 (active) | 0.003 | -0.026
28 | PCYT1B (UniProt Q9Y5K3) | -0.051 | -0.007 | 0.003 | 0.013 | -0.042 | -0.039 | -0.03 | 0.016 | -0.002 | 0.026
29 | PDCD10 (UniProt Q9BUL8) | 0.001 | 0.062 | 0 | -0.006 | -0.008 | -0.02 | 0.016 | 0.021 | -0.02 | -0.02
30 | PRC1 (UniProt O43663) | -0.007 | 0.009 | -0.016 | 0.01 | 0.01 | 0.039 | -0.006 | 0.025 | 0.021 | 0.059
31 | PRKCB isoform 2 (UniProt P05771) | -0.017 | 0.548 (active) | 0.02 | 0 | 0.013 | 0.002 | -0.055 | 0.042 | -0.009 | -0.113
32 | PPP2R3C (UniProt Q969Q6) | 0.108 | 0.089 | 0.109 | 0.036 | -0.088 | 0.021 | -0.02 |  | 0.048 | 0.196
33 | PUS1 (UniProt Q9Y606) | 0.006 | 0.004 | 0.013 | -0.006 | 0.005 | -0.009 | -0.032 | 0.028 | 0.031 | -0.021
